# Hits are enriched below; roughly 1.9% of the tested compounds scored in any of these assays.
# PME-1 inh – PME-1 inhibitors via competitive probe labeling, primary screen, biochemical, fluorescence polarization, FP-Rh probe, HTS; Protein phosphatase methylesterase 1 (Homo sapiens), Q9Y570; recombinant PME-1; inhibition, % at 5.9 µM; hit rate 0.53% among 320,000; AID 2130, 2009;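 active means inhibition above the campaign mean of all compounds plus 3 SD, cut at about 26% in these data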;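 further: competitive labeling of PME-1 active site by serine hydrolase directed probe; inhibitors block probe labeling so polarization falls and inhibition rises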
# GSTO1 counter – inhibitors of recombinant GSTO1, primary screen, counter-screen for RBBP9 inhibitor project, biochemical, fluorescence polarization. activity-based probe fluorescence polarization. inhibition, % at 5.96 µM. hit rate 1.1% among 300,000. AID 1974, 2009;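 active means inhibition above the campaign mean inhibition plus 3 SD, cut at about 35% in these data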
# Target sequence (P78417 whole entry, looked up): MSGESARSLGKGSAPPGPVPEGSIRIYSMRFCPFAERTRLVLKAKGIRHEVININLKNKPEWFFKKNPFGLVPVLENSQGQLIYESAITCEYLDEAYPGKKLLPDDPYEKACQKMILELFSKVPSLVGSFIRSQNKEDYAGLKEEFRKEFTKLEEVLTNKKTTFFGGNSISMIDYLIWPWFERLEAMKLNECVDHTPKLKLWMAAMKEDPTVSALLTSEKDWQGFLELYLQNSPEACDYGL
# PREPL inhibitor – PREPL enzyme inhibitors, primary screen, biochemical, fluorescence polarization; Prolyl endopeptidase-like (Homo sapiens), Q4J6C6; AID 2751, 2010; hit rate 0.68% among 320,000; recombinant PREPL, fluorescence polarization activity-based probe; inhibition, % at 5.96 µM; in the data active means inhibition above about 43%
# LYPLA1 inh – LYPLA1 inhibitors, primary screen, counter-screen for PME1 inhibitor project, biochemical, fluorescence polarization, FP-Rh probe ABPP; inhibition, % at 5.9 µM; hit rate 0.16% among 320,000; Acyl-protein thioesterase 1 (Homo sapiens), O75608; recombinant LYPLA1;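 active means inhibition above the mean of all tested compounds plus 3 SD, set per campaign, cut at about 14% in these data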;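 further: inhibitors block serine hydrolase probe labeling of LYPLA1 so polarization falls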
# LYPLA2 inh – LYPLA2 inhibitors, primary screen, counter-screen for PME1 inhibitor project, biochemical, fluorescence polarization, FP-Rh probe ABPP; recombinant LYPLA2; inhibition, % at 5.9 µM; hit rate 0.38% among 320,000; Acyl-protein thioesterase 2 (Homo sapiens), O95372;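 active means inhibition above the screen-wide mean plus 3 SD, limit set per campaign, cut at about 26% in these data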
# Target sequence (O95372 whole entry, looked up): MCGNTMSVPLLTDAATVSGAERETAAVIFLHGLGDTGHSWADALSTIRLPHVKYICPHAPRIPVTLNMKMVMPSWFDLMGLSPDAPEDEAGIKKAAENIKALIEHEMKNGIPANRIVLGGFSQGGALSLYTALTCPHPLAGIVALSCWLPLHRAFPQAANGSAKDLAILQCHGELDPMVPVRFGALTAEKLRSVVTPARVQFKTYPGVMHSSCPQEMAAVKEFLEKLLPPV
# Fam108B counter – mouse Fam108B serine hydrolase inhibitors, primary screen, counter-screen for RBBP9 inhibitor project, biochemical, fluorescence polarization; recombinant Fam108B, FP-Rh probe fluorescence polarization; inhibition, % at 9.51 µM; hit rate 0.33% among 300,000; AID 1947, 2009;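 active means inhibition above the screen mean inhibition plus 3 SD, computed separately per campaign, cut at about 18% in these data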;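 further: inhibitors lower polarization as less probe binds the enzyme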
# Fam108b confirm – mouse Fam108b serine hydrolase inhibitors, confirmation, counter-screen for RBBP9 inhibitor project, biochemical, fluorescence polarization, triplicate; AID 1978, 2009; hit rate 44% among 930; inhibition, % at 9.51 µM; recombinant Fam108b, FP-Rh probe fluorescence polarization; shares compounds with Fam108B counter;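 active means inhibition above a limit from the primary screen, the mean over all compounds plus 3 SD, cut at about 19% in these data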;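 further: inhibitors free the probe so polarization falls as inhibition rises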
# Fam108b ABPP HTS – inhibition of mouse Fam108b by HTS hits, late-stage follow-up, biochemical, gel-based ABPP, soluble recombinant form. inhibition, % at 20 µM. hit rate 44% among 260. fluorophosphonate probe. shares compounds with Fam108B counter; in the data active means inhibition above about 40%
# Hits are given with their value; i = inactive; nt = not tested or not shown.
SMILES,PME-1 inh,GSTO1 counter,PREPL inhibitor,LYPLA1 inh,LYPLA2 inh,Fam108B counter,Fam108b confirm,others
C[C@H](CO)N1C[C@H](C)[C@@H](CN(C)C(=O)Nc2ccc(C(F)(F)F)cc2)Oc2ccc(NS(=O)(=O)c3cccs3)cc2C1=O,nt,nt,i,nt,nt,nt,nt,
COc1ccc(NS(=O)(=O)c2ccc(O)c(C(=O)OCC(=O)NC(C)C3CC4CCC3C4)c2)cc1 (stereo not given),i,i,i,i,i,i,nt,
O=C(CNc1ccc2ccccc2c1)N/N=C/c1cc2ccccc2nc1Cl,52,i,i,i,i,37,i,
CN(C(=O)COc1cccc(C#N)c1)C1CCS(=O)(=O)C1 (stereo not given),i,nt,i,i,i,nt,nt,
N=C1/C(=C/c2cccn2CCOc2ccccc2)C(=O)N=C2SC=C(c3ccccc3)N12,i,i,i,i,i,19,i,
CC(C)(C)NC(=O)CSc1nc2cccnc2n1C1CCCCC1,i,i,i,i,i,i,nt,
CCCNC(=O)c1ccc2c(=O)c(O)c(-c3ccc(F)cc3)[nH]c2c1,i,i,i,i,i,i,nt,
O=C1C2C3C=CC(C3)C2C(=O)N1CNc1ccc(O)cc1 (stereo not given),44,93,i,i,i,33,i,
CCc1cc(C(=O)O)c(NC(=O)/C=C/c2ccc(OC)cc2)s1,i,i,i,i,i,i,nt,
N=c1oc2cc(O)ccc2cc1C(=O)Nc1ccc(Cl)cc1,i,i,i,i,i,22,i,
COc1cc(NC(=O)CN2C(=O)COc3ccc(S(=O)(=O)N4CCCC4)cc32)cc(OC)c1,i,i,i,i,i,i,nt,
O=C(Nc1ccc(Oc2ccc(Cl)cc2)c(Cl)c1)c1cc(I)cc(I)c1O,i,i,i,i,i,18,i,
Cc1ccc(NCc2ccccc2F)cc1,i,i,i,i,i,19,i,
O=C(Nc1nc2ccc([N+](=O)[O-])cc2s1)c1c(F)cccc1F,i,i,i,i,i,i,nt,
COc1ccc(CCN=CC2=C(O)CC(C)(C)CC2=O)cc1,i,i,i,i,i,i,nt,
CN(C)c1ccc(NC(=O)Nc2csc3ccccc23)cc1,i,i,i,i,i,19,27,
NS(=O)(=O)c1ccc(N/N=C/c2ccccc2C(=O)O)c([N+](=O)[O-])c1,i,i,i,i,i,i,nt,
COc1ccc(OC)c(S(=O)(=O)Nc2cccc3c(O)cccc23)c1,i,i,i,i,i,i,nt,
CC(c1ccc2c(c1)OCO2)n1c(=S)[nH]c2ccccc2c1=O (stereo not given),i,nt,i,i,i,nt,nt,
Cn1c(O)c(C=NNC(=O)c2cc3ccccc3cc2O)c2ccccc21,nt,nt,nt,nt,nt,nt,nt,Fam108b ABPP HTS=55
O=C1C(NS(=O)(=O)c2cccs2)=C(N2CCN(Cc3ccccc3)CC2)C(=O)c2ccccc21,i,i,i,i,i,i,nt,
Cc1ccc(NC(=O)c2ccc(Nc3c([N+](=O)[O-])cc([N+](=O)[O-])cc3[N+](=O)[O-])cc2)cc1,36,i,i,i,i,22,i,
N#C/C(=C\N1CCCCC1)S(=O)(=O)c1ccc(Cl)cc1,i,i,i,i,i,i,nt,
Cc1nc2scc(-c3ccccc3)c2c(=O)o1,i,i,i,i,i,34,61,Fam108b ABPP HTS=85
Cc1ccc(O)c(/C=N/NC(=O)CN2CCCC2)c1,i,i,i,i,i,i,nt,
SMILES,PME-1 inh,GSTO1 counter,PREPL inhibitor,LYPLA1 inh,LYPLA2 inh,Fam108B counter,Fam108b confirm,others
O=C(O)c1ccccc1N=Nc1c(O)[nH]c2ccc([N+](=O)[O-])cc12,i,i,i,i,i,21,i,
CCCCCCCCCCCCCCCC[n+]1ccc(C=NO)cc1,nt,nt,nt,nt,nt,nt,nt,Fam108b ABPP HTS=75
Brc1ccc(C2=Nc3cccc4cccc(c34)N2)o1,i,i,i,i,i,19,i,
Cc1cccc2c(N=Nc3ccc(S(=O)(=O)Nc4cccc(Cl)c4)cc3[N+](=O)[O-])c(O)[nH]c12,32,i,i,i,i,36,28,
O=C(O)c1ccccc1/C=N/NC(=S)NCc1ccccc1,i,i,i,i,i,i,nt,
O=C(NCCCN1CCCC1)c1ccc(CS(=O)(=O)c2c(Cl)cccc2Cl)o1,i,i,i,i,i,i,nt,
Nc1cc(-c2cccc([N+](=O)[O-])c2)[nH]n1,i,i,i,i,i,i,nt,
COc1ccc(NC(=O)Nc2ccon2)cc1OC,i,i,i,i,i,i,nt,
O=C(CCc1ccc(Oc2cc([N+](=O)[O-])cc([N+](=O)[O-])c2)cc1)Nc1cccc(Cl)c1,i,i,i,i,i,28,i,
O=C(Nc1cc(Sc2nc3ccccc3s2)cc([N+](=O)[O-])c1)c1cccc(F)c1F,i,i,i,i,i,19,25,
COc1ccc(NC(=O)Nc2cccc([N+](=O)[O-])c2)cc1Cl,42,i,i,i,i,32,97,Fam108b ABPP HTS=i
CCCCn1nc(C(=O)Nc2ccccc2N2CCCC2)c2ccccc2c1=O,i,nt,i,i,i,nt,nt,
CC(C)(C)OC(=O)C[C@@H]1C/C=C\C[C@@H](CC(=O)NCCO)C(=O)N[C@H](Cc2ccccc2)COC1=O,nt,nt,i,nt,nt,nt,nt,
CCc1cc(C(=O)O)c(NC(=O)/C=C/c2ccc(OC)c(OC)c2)s1,i,i,i,i,i,32,i,
N#Cc1c(Cl)c(Cl)c2nnc(-c3ccc(Br)cc3)n2c1Cl,i,i,i,i,i,19,i,
COC(=O)CN1C(=O)[C@H]2[C@@H](/C=C/c3ccccc3)N3C(=O)CN(CCO)C(=O)[C@@]3(Cc3ccccc3)[C@H]2C1=O,i,i,i,i,i,i,nt,
COc1ccc(-c2csc3nc(-c4ccccc4OC)oc(=O)c23)cc1,i,i,i,i,i,28,52,Fam108b ABPP HTS=85
O=C1C=C(c2ccc(Cl)c(C(F)(F)F)c2)C[C@@H](c2ccc(Cl)cc2)C1,i,nt,i,i,i,nt,nt,
O=C(Nc1ccc(F)c(F)c1)C1CCN(S(=O)(=O)c2cccs2)CC1,i,nt,i,i,i,nt,nt,
O=C(C[C@H]1C/C=C\CC[C@H](Cc2ccc(F)cc2)C(=O)OC[C@H]2CCCN2C1=O)N[C@H](CO)Cc1ccccc1,nt,nt,i,nt,nt,nt,nt,
Nc1nnc(CC(=O)N/N=C/c2cccc([N+](=O)[O-])c2)s1,i,i,i,i,i,i,nt,
